Six compounds from PubChem BioAssay (Tox21) can be followed below.

Test [1] can be described thus: qHTS assay to identify small molecule antagonists of the estrogen related receptor signaling pathway with the pleiotropic PPARgamma coactivator (PGC) from Tox21 10K library - cell viability counter screen (AID 1224840; active = well fitted cell-killing curve with a large enough effect in the repeat runs, not every such curve was filed as active; also: nearly all actives have a fitted effect of over 40% in size). In short, it runs like this: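 Fluorescence read-out of CellTiter-Fluor viability reagent, added after cells had been exposed to compound in DMSO for 17.5 h at 37 C; 30 min development at 37 C/5% CO2. Cells: PGC/ERR line, 2,000/well.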

The nature of test [2]: qHTS assay to identify small molecule agonists of the hypoxia (HIF-1) signaling pathway - cell viability counter screen (AID 1224844; calls by dose curve; also: nearly all actives have a fitted effect of over 50% in size; also: potency is read from the fitted curve at half-maximal effect). In short, it runs like this: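 CellTiter-Glo luminescence read-out, 30 min RT, taken in the same wells as the beta-lactamase HRE reporter assay; HRE-bla ME-180 cells, 0.5% dialyzed FBS, 17 hr compound treatment at 37C, 5% CO2.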
For orientation: In qHTS, concentration-response curves come from the screen itself.

A short description of test [3]: qHTS RealTime-Glo MT Cell Viability Assay in HEK293 cells - 16 hour (AID 1224872). Also: nearly all actives have a fitted effect of over 50% in size. Also: potency is read from the fitted curve at half-maximal effect. As to activity change, negative = cytotoxicity: top concentration of the series differs between compounds. In short, it runs like this: (§1)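 Homogeneous bioluminescent viability format in HEK293 cells (600 cells/well). Following 5 h at 37 C/5% CO2, 23 nL compound was pintooled; the signal was measured repeatedly during 40 h incubation.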
Test [4] can be described thus: qHTS RealTime-Glo MT Cell Viability Assay in HepG2 cells - 8 hour (AID 1224873). Also: nearly all actives have a fitted effect of over 55% in size. A digest of the protocol:
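HepG2 cells (600/well) mixed with RealTime-Glo MT reagent, settled 5 h at 37 C/5% CO2 before compound addition. Nonlytic NanoLuc luminescence from viable-cell prosubstrate reduction read repeatedly during 40 h treatment at 37 C.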

Test [5] can be described thus: A CellTox Green Cytotoxicity Assay to monitor cytotoxicity in HEK293 cells - 24 hour (AID 1224875). Also: nearly all actives have a fitted effect of over 45% in size. Also: potency is read from the fitted curve at half-maximal effect. As to activity change: series mostly up to about 77 µM. A digest of the protocol:
(§2)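 Read-out: fluorescence of a cell-impermeant cyanine dye staining DNA of dead cells, proportional to cytotoxicity. HEK293, 600 cells/well with reagent, compound (23 nL DMSO) added after 5 h; reads at 0, 8, 16, 24, 32, 40 h.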

A short description of test [6]: A CellTox Green Cytotoxicity Assay to monitor cytotoxicity in HEK293 cells - 32 hour (AID 1224881). Also: nearly all actives have a fitted effect of over 40% in size. Also: potency is read from the fitted curve at half-maximal effect. A digest of the protocol: as §2
Test [7] in a line: qHTS RealTime-Glo MT Cell Viability Assay in HEK293 cells - 24 hour (AID 1224886). Also: nearly all actives have a fitted effect of over 50% in size. Also: potency is read from the fitted curve at half-maximal effect. As to activity change, negative = cytotoxicity: top concentration of the series differs between compounds. In short, it runs like this:
as §1

Test [8] in a line: qHTS assay to identify small molecule agonists of the androgen receptor (AR) signaling pathway in the presence of an antagonist - cell viability counter screen (AID 1259379).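 Also: MDA-kb2 human breast cancer cells carrying an MMTV luciferase reporter; series mostly up to about 92 µM; nearly all actives have a fitted effect of over 25% in size.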 A digest of the protocol: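 Viability counter screen: CellTiter-Fluor fluorescence, measured in the same wells as the luciferase read-out. MDA-kb2 cells, 3,000/well, with nilutamide at 3.0uM final and compounds at 15 concentrations, 16 hr at 37C, 0% CO2.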

The target of test [9] is Thyrotropin receptor (Homo sapiens) (UniProt P16473). The experiment in a line: qHTS assay to identify small molecule antagonists of the thyroid stimulating hormone receptor (TSHR) signaling pathway (AID 1259385; calls by dose curve; also: nearly all actives have a fitted effect of over 20% in size). A digest of the protocol: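 TSHR-HEK293 cells (800/well) plated 18 h, then compounds with Ro20-1724 and TSH at 1.5 ng/mL final, 30 min at room temperature. cAMP quantified by HTRF (cAMP-d2/anti-cAMP-cryptate, 1 h); 15 concentrations in triplicate.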

The target of test [10] is Progesterone receptor (Homo sapiens) (UniProt P06401). Briefly: qHTS assay to identify small molecule agonists of the progesterone receptor (PR) signaling pathway (AID 1346784; calls by dose curve; also: nearly all actives have a fitted effect of over 30% in size). In short, it runs like this: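 PR-UAS-bla HEK 293T cells (beta-lactamase reporter under UAS) in 2% charcoal-stripped FBS, dosed with 23 nL compound after 6 hr, incubated 16hr at 37C. LiveBLAzer B/G FRET substrate added, fluorescence read after 2 hours.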

The nature of test [11]: qHTS assay to identify small molecule antagonists of the progesterone receptor (PR) signaling pathway - cell viability counter screen (AID 1346798). Also: nearly all actives have a fitted effect of over 50% in size. Also: potency is read from the fitted curve at half-maximal effect. As to activity change, negative = cytotoxicity: series mostly up to about 92 µM. In short, it runs like this: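 PR-UAS-bla HEK293T cells, 3,000/well in 2% charcoal-stripped FBS medium, dosed with compounds plus R5020 agonist and incubated 16 h at 37C. Viability then measured in the same wells by CellTiter-Glo luminescence after 30 min at RT.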

Test [12] in a line: Caspase-3/7 induction in HepG2 cells by small molecules, qHTS cell viability counter screen (AID 1346981). Also: nearly all actives have a fitted effect of over 30% in size. Also: potency is read from the fitted curve at half-maximal effect. As to activity change, negative = cytotoxicity: series mostly up to about 92 µM. A digest of the protocol: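 Fluorescence read-out of live-cell protease activity (CellTiter-Fluor) after 1 hr with reagent. This was measured in the same wells as the caspase-3/7 luminescence, on HepG2 cells exposed to DMSO-dissolved compounds for 16 hr at 37 C.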
Test [13] can be described thus: qHTS assay to identify small molecule agonists of the RXR signaling pathway - cell viability counter screen (AID 1159529). Also: nearly all actives have a fitted effect of over 50% in size. Also: potency is read from the fitted curve at half-maximal effect. As to activity change, negative = cytotoxicity: series mostly up to about 77 µM. A digest of the protocol: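 RXR-alpha-UAS-bla HEK 293T cells in medium with 2% charcoal-stripped FBS were pre-incubated 5 hr, then compound-treated 16 hr at 37 C. Viability was read by CellTiter-Glo luminescence in the same wells as the beta-lactamase assay, with tetraoctyl ammonium bromide as positive control.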

For test [14], the target named is Nuclear receptor subfamily 1 group I member 3 (Homo sapiens) (UniProt Q14994). Briefly: qHTS assay to identify small molecule agonists of the constitutive androstane receptor (CAR) signaling pathway (AID 1224839). Also: nearly all actives have a fitted effect of over 15% in size. Also: potency is read from the fitted curve at half-maximal effect.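 As to activation: HepG2 cells stably carrying human CAR and a CYP2B6 luciferase reporter; series mostly up to about 92 µM.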 A digest of the protocol:
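HepG2 cells stably co-transfected with hCAR and a CYP2B6-2.2kb luciferase reporter; compounds at 15 concentrations with 0.75 uM PK11195 present. After 24 hr at 37 C, luciferase read by ONE-Glo luminescence.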

Test [15] is described as follows: qHTS assay to identify small molecule antagonists of the estrogen receptor beta (ER-beta) signaling pathway - cell viability counter screen (AID 1259382). Also: nearly all actives have a fitted effect of over 55% in size. Also: potency is read from the fitted curve at half-maximal effect.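 As to activity change, negative = cytotoxicity: HEK293T cells carrying ER-beta-UAS-bla reporter stimulated with estradiol; series mostly up to about 92 µM.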 A digest of the protocol: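 Luminescent ATP read-out (CellTiter-Glo, 30 min, RT) taken in the same wells as the bla reporter assay. HEK293T ER-beta-UAS-bla cells in 2% charcoal-stripped FBS were exposed to compounds with 1nM E2 for 16 hr at 37C.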

Test [16] has as its target Thyrotropin-releasing hormone receptor (Homo sapiens) (UniProt P34981). Briefly: qHTS assay to identify small molecule agonists of the thyrotropin-releasing hormone receptor (TRHR) signaling pathway (AID 1346891; calls by dose curve; also: series mostly up to about 58 µM). A digest of the protocol: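 HEK293 cells expressing TRHR plated 18 h at 37 C/5% CO2, calcium dye-loaded 2 h at 37 C, then compound added (agonist mode); kinetic calcium fluorescence read 3 min at 1 s intervals; 15 concentrations in triplicate.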

Test [17] in a line: Caspase-3/7 induction in CHO-K1 cells by small molecules, qHTS cell viability counter screen (AID 1346979). Also: nearly all actives have a fitted effect of over 35% in size. Also: potency is read from the fitted curve at half-maximal effect. A digest of the protocol:
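Wild-type CHO-K1 cells (1,500/well) treated with compound after 5 h plating; after 16 h at 37C, viability read as CellTiter-Fluor fluorescence following 1 h reagent incubation, in the same wells as the caspase read.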

Test [18] can be described thus: qHTS assay to identify small molecule antagonists of the retinoid acid receptor (RAR) signaling pathway - cell viability counter screen (AID 1159551). Also: nearly all actives have a fitted effect of over 35% in size. A digest of the protocol: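 C3RL4 RARE-luciferase line; cpds + retinol 1 uM final, 6 h, 37 C/5% CO2; CellTiter-Glo ATP luminescence, 30 min RT.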
Test [19] in a line: Human pregnane X receptor (PXR) small molecule agonists, qHTS cell viability counter screen (AID 1346977). Also: nearly all actives have a fitted effect of over 50% in size. Also: potency is read from the fitted curve at half-maximal effect. A digest of the protocol:
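PXR-Luc HepG2 cells (2,000/well, 5% charcoal-stripped FBS) preincubated 5 hr, then exposed to compounds 24 hr at 37 C. Viability read in the same wells by CellTiter-Fluor fluorescence, reagent added at 23 hr, 1 hr incubation.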

The target in test [20] is Cytochrome P450 2D6 (Homo sapiens) (UniProt P10635). Briefly: Cytochrome P450 Family 2 Subfamily D Member 6 (CYP2D6) small molecule antagonists: luciferase reporter qHTS assay (AID 1671196). In short, it runs like this: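 Luminogenic proluciferin substrate, CYP2D6 enzyme; 10 min RT preincubation with compound, NADPH regeneration system added, 1 h RT. Stop/detection reagent, 20 min RT, luminescence read (RLU). Signal proportional to CYP activity.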
On the technique in general: Reporter assays use an easily measured gene product as a stand-in for the process of interest.

Where “and” joins values, the source holds several entries; their conditions need not be identical. Equal entries are not always repeated. A number with no mark means an inactive call. Results filed as inconclusive are left out. Calls of active or inactive are those of the source. Unless noted, calls follow the shape of the dose curve; as a rule, active = well fitted curve in the direction sought with a large enough effect in the repeat runs; inconclusive = weak or mixed curves; inactive = no such curve, though single readings can be large; an effect the other way counts as inactive or inconclusive.
% is scaled to controls: 0 for no effect and ±100 for the full control effect.

Sequence of Nuclear receptor subfamily 1 group I member 3 (Homo sapiens) (Q14994 whole entry, looked up): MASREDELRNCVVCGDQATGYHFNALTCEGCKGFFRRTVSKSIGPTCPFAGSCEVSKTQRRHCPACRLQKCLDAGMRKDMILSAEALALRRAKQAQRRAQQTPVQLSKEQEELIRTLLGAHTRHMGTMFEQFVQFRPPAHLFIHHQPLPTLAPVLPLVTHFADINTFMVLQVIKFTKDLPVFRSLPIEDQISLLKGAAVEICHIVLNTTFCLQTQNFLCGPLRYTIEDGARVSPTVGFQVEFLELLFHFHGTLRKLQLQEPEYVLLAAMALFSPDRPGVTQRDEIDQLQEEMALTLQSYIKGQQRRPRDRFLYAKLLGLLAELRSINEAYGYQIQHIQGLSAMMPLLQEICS
Sequence of Thyrotropin-releasing hormone receptor (Homo sapiens) (P34981 whole entry, looked up): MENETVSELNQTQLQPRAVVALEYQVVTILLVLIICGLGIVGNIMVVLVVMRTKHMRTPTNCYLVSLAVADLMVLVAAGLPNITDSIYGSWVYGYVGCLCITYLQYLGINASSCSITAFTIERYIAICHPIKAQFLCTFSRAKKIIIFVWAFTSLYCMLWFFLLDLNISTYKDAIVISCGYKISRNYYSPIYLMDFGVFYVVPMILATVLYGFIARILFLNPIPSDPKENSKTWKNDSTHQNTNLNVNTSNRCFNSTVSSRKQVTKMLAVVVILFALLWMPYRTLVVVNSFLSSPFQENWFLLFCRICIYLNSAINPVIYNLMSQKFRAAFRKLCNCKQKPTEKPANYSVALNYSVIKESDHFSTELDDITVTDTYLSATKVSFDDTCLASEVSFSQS
Sequence of Progesterone receptor (Homo sapiens) (P06401 whole entry, looked up): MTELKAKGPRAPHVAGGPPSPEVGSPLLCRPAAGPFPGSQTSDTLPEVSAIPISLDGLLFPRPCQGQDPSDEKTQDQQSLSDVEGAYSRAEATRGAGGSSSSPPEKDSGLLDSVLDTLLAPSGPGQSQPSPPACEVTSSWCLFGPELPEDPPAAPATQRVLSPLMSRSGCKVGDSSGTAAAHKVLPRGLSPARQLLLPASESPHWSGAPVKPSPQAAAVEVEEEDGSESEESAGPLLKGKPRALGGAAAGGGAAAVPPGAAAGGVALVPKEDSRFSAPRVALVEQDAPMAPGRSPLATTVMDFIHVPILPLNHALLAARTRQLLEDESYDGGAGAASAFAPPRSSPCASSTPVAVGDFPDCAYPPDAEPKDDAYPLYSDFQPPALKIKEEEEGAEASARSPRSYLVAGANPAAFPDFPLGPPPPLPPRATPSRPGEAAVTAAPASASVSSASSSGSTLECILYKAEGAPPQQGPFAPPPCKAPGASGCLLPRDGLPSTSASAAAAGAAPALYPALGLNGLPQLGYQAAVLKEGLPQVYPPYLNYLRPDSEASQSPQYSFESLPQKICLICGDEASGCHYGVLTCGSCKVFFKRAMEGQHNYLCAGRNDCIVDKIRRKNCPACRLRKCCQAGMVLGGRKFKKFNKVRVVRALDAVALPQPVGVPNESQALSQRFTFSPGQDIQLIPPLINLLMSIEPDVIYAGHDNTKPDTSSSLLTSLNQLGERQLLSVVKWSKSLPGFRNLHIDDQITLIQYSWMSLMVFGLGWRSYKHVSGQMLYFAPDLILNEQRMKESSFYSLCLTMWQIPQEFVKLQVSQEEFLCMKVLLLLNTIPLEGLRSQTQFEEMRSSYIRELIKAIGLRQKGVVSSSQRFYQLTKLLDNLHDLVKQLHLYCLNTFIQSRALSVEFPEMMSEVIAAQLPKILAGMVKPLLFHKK
Sequence of Thyrotropin receptor (Homo sapiens) (P16473 whole entry, looked up): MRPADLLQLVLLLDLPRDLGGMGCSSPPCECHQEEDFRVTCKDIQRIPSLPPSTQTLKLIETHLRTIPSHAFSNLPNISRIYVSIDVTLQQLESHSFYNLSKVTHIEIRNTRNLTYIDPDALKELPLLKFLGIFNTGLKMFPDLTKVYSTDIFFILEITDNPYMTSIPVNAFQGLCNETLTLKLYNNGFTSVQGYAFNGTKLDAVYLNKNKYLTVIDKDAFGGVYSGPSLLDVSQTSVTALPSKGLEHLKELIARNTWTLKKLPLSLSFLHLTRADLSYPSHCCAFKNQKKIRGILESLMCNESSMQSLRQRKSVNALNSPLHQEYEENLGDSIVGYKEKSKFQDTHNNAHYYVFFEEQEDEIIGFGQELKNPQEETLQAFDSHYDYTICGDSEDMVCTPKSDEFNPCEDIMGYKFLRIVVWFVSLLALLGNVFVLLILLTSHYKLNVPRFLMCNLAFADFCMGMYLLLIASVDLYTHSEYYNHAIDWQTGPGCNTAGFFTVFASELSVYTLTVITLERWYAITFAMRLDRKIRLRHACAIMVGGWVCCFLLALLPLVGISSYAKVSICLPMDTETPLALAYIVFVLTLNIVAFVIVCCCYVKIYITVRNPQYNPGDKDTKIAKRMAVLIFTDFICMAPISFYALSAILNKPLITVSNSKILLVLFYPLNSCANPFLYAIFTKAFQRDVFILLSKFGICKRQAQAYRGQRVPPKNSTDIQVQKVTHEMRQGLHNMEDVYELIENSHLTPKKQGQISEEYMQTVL
Sequence of Cytochrome P450 2D6 (Homo sapiens) (P10635 whole entry, looked up): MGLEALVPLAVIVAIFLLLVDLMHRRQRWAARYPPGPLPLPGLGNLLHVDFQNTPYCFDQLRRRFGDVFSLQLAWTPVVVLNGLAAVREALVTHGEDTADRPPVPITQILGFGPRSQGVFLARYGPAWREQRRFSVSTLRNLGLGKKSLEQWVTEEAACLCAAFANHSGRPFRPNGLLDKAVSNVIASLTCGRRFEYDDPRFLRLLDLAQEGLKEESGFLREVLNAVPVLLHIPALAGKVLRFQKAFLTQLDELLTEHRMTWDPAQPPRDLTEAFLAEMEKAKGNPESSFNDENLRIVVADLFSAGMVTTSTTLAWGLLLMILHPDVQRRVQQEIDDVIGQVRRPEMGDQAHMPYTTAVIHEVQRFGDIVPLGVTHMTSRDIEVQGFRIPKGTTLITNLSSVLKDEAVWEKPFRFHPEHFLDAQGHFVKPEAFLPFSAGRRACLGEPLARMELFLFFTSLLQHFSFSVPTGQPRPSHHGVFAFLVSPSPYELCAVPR

In the case of `Oc1c(I)cc(I)cc1I`, the Potency entry in [1], in [3], in [4], in test [5], in test [6] and in test [7] was “inactive” in each case. For the same compound, the Potency result in [8], in [9], in test [11] and in test [12] was “inactive” each time. Further, the Potency in test [2] is 38.9 µM (active). Moreover, the call in test [10] was inactive.
As for `CCOC(=O)C(O)(c1ccc(Cl)cc1)c1ccc(Cl)cc1`, the Potency is 31.2 µM (active) and 43.6 µM (active) in test [13]; 55 µM (active) and 54.5 µM (active) in test [14]; 19.7 µM (active) and 34.7 µM (active) in test [3]; 44.1 µM (active) in test [6]; 22.1 µM (active) and 34.7 µM (active) in test [7]; 61.8 µM (active) in [17]. The Potency entry in test [2], in test [4], in test [8], in [15] and in test [11] was “inactive” throughout. Moreover, the outcome in test [10] and in test [16] was inactive.
As for `c1ccc2c(c1)Sc1ccccc1N2CC1CN2CCC1CC2` (stereo not drawn), the Potency in [13] was 19 µM (active); in [15] it was 21.1 µM (active); in test [11] it was 21.1 µM (active); in test [19], 26.6 µM (active); in test [17] it was 29.8 µM (active); in test [12], 29.8 µM (active). The Potency entry in test [18] and in test [14] was “inactive” in each case.
With `OCC(c1ccc(Cl)cc1)c1ccc(Cl)cc1`, the Potency was 54.9 µM (active) in test [13]; 30.9 µM (active) in test [3]; 24.5 µM (active) in test [5]; 38.9 µM (active) in test [6]; 30.9 µM (active) in [7]. Besides, the Potency result in test [8], in test [9], in test [12] and in [20] was “inactive” throughout. For the same compound, the result in [16] was inactive.
Take `Cc1ccc2nc3sc(=O)sc3nc2c1`: the activity change, negative = cytotoxicity in test [13] is -5.08% [at 15.8 µM]; in test [18], 1.22% [at 19 µM]; in [3], 3.61% [at 15.8 µM]; in test [7] it was 3.52% [at 15.8 µM]; in test [8], -12.9% [at 19 µM]; in [15], -3.52% [at 19 µM]. Besides, the activity change, negative = cytotoxicity in test [11] was -19.3% [at 18.9 µM]; in [19], -12.4% [at 19 µM]; in test [12], -0.0724% [at 19 µM]. Moreover, the activation was 7.43% [at 19 µM] in test [14], 0.875% [at 19 µM] in test [10] and -0.107% [at 11.8 µM] in test [16]. For the same compound, the results for the viability change, negative = cytotoxic in test [1] and in test [4] were -9.2% [at 19 µM] and 3.11% [at 15.8 µM], respectively. In addition, the Potency in test [2] was 7.37 µM (active); in [17] it was 5.8 µM (active). Moreover, in test [5], the activity change was -5.16% [at 15.8 µM, active compounds read high]. Besides, in test [6], the cytotoxicity increase was -11.5% [at 15.8 µM]. The figures for the activity change, negative = inhibition in test [9] and in [20] were 2.89% [at 19 µM] and 1.42% [at 23.6 µM], respectively.
In the case of `CCN(CC)C(=O)Cl`, the Potency entry in test [13], in [18], in [14], in [1], in test [2] and in [3] was “inactive” in each case. Also, the Potency entry in test [4], in [5], in [6], in test [7], in test [8] and in test [15] was “inactive” throughout. Also, the Potency entry in [9], in [11], in test [19], in test [17], in test [12] and in test [20] was “inactive” in each case. In addition, the compound was called inactive in test [10] and in test [16].
